# Many of the other results were omitted from the sample, so hits are more common in it than they were.
# RE007 growth inh = less growth of the S. pombe RE007 Vpr strain; S. pombe RE007 Vpr strain, BacTiter-Glo ATP luminescence, 24 h; Potency, µM (titrated, usually from 92.2 µM), inactives show at the highest dose activity change, negative = less growth, actives largely listed as inhibitors; 0.21% of 360,000 active; AID 651644; active = well fitted falling curve with a large enough effect; inconclusive = small, poorly fitted or top-dose-only effect; inactive = no such curve, though single readings can be large or run the other way; note: potency is the fitted concentration of half-maximal effect; % is set by controls: 0 for no effect and ±100 for the full control effect; nearly all actives have a fitted effect of over 50% in size
#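 Fission yeast RE007 carrying one integrated HIV-1 vpr copy, seeded at OD 0.01 in PMG+AL medium with 23 nL pinned compound. Grown 24 h at 30 degrees; viability read by BacTiter-Glo luminescence after 5 min.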
# TbPYK inhibitor = blocks Trypanosoma brucei pyruvate kinase. Q57TT1. TbPYK enzyme, Kinase-Glo Plus ATP luminescence, 45 min. Potency, µM (series often up to 76.8 µM), for inactives: at the top dose activity, negative = inhibition, most hits filed as inhibitors. 0.12% of 410,000 active. AID 624173; note: potency is the fitted concentration of half-maximal effect; % is set by controls: 0 for no effect and ±100 for the full control effect; nearly all actives have a fitted effect of over 50% in size
#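 Quantitative HTS: titrated library compounds versus trypanosomal pyruvate kinase in TEA buffer (pH 7.2) containing KCl, MgCl2, BSA and Tween-20. Reactions were initiated with ADP, 130 uM final. Kinase-Glo Plus luminescence was read after 45 min at RT.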
# LmPK inhibitor = blocks Leishmania mexicana pyruvate kinase activity; Q27686; purified LmPK, Kinase-Glo ATP luminescence, 1 h; Potency, µM (top dose mostly 57.5 µM), for inactives: top-dose activity change, negative = inhibition, usual class: inhibitors; 0.37% of 290,000 active; note: potency is the fitted concentration of half-maximal effect; % is set by controls: 0 for no effect and ±100 for the full control effect
# Target sequence (Q27686 whole entry, looked up): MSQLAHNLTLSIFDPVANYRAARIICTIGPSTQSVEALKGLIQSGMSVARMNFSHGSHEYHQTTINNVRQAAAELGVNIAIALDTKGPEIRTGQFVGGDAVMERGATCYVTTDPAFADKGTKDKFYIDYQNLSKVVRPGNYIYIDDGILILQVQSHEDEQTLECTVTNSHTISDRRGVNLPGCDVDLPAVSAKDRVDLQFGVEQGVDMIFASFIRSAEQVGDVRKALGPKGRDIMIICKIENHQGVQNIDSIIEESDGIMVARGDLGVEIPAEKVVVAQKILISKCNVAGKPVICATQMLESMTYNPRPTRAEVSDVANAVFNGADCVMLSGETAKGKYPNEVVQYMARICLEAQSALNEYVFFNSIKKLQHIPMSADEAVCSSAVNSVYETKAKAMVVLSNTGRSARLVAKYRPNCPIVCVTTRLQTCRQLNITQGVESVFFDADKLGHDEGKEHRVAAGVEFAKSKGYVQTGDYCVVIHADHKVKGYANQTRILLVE
#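 Screened at intermediate enzyme activity to detect both inhibitors and activators: LmPK at 0.1 nM, with a 0.5 nM enzyme column as activation reference. PEP 0.5 mM, ADP 0.1 mM; ATP detected by luminescence after 1 h.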
# Giardia FBPA inh = inhibitors of Giardia lamblia fructose-1,6-bisphosphate aldolase | A8B2U2 | purified Giardia FBPA | Potency, µM (titrated, usually from 59.6 µM), inactives show top-dose activity, negative = inhibition, most hits filed as inhibitors | 0.71% of 290,000 active; note: potency is the fitted concentration of half-maximal effect; % is set by controls: 0 for no effect and ±100 for the full control effect; nearly all actives have a fitted effect of over 55% in size
#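 40 nM FBPA preincubated 10 min at RT with compound (up to 57.5 uM final), then substrate plus GAPDH/TPI/NAD/arsenate coupling and diaphorase/resazurin added. Fluorescence read after 20 min at RT, 525/598 nm.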
# Shiga inhibitor = blocks Shiga toxin action in Vero cells. Vero cells, Shiga toxin protein synthesis inhibition reporter. inhibition, % at 38.7 µM. 9.2% of 290,000 active. AID 2315; in the data active = inhibition mostly above about 28%, no sharp cut-off; inactive = mostly below about 43%; note: 0% is about no effect
# Cycloheximide cs = affects cycloheximide protein synthesis inhibition readout, counter-screen; cell reporter, cycloheximide protein synthesis inhibition counterscreen; max response, %; 12% of 300,000 active; in the data active = max response mostly above about 13%, no sharp cut-off; inactive = mostly below about 14%; note: read at 38.3 µM for the half of the compounds with a filed dose; 0% is about no effect
# The depositor's hits bear a star; ? = inconclusive; . = not tested or not shown; [ ] = remark or other dose. Unless noted, calls come from the whole dose curve; as a rule, active = well fitted curve in the direction sought with a large enough effect; inconclusive = small, poorly fitted or top-dose-only effect, or another doubt; inactive = no such curve, though single readings can be large; an effect the other way counts as inactive or inconclusive.
SMILES,RE007 growth inh,TbPYK inhibitor,LmPK inhibitor,Giardia FBPA inh,Shiga inhibitor,Cycloheximide cs
COc1ccc(NC(=O)C2CC(c3cccc(Br)c3)=NO2)cc1OC (centres undefined),4%,-10%,-1%,6%,.,-1
CCNc1ncc2nc(C)c(=O)n(C3CC3)c2n1,.,.,.,5%,.,.
COC(=O)c1ccc(NC(=O)CS(=O)(=O)c2ccccc2)cc1,-2%,-2%,-3%,1%,46,11*
O=C(Nc1c(C(=O)c2ccccc2)oc2ccccc12)c1ccc(F)cc1,.,-4%,.,.,.,.
O=C(O)c1cccc(-c2ccc(/C=N/Nc3ccc([N+](=O)[O-])cc3)o2)c1,10%,-3%,0%,-22%,54,17*
Fc1ccc2[nH]c3c(N4CCc5ccccc5C4)ncnc3c2c1,2%,-3%,0%,1%,-12,7
COC(=O)c1ccccc1C[C@]1(C(=O)OC)C=C[C@H](C)[C@@H](c2ccccc2)N1C(=O)C(F)(F)F,.,.,.,0%,.,.
Cc1ccc(C(=O)N2CCc3ccccc32)cc1NC(=O)c1ccco1,-1%,?,-6%,-15%,-2,5
CSc1ccccc1OCc1cc(C(=O)NC(C)Cn2cncn2)no1 (centres undefined),-5%,1%,-3%,-13%,18,13*
CCOc1ccccc1NC(=O)c1nn(C)c2c1CSc1ccccc1-2,.,-3%,.,.,.,.
COc1cccc(/C=N/c2oc(-c3ccccc3)cc2C#N)c1O,?,-3%,-17%,-4%,0,24*
COc1ccc(NC(=O)CCc2c(C)nn(-c3ccc(N4CCOCC4)nn3)c2C)cc1Cl,.,-2%,.,.,.,.
COc1ccc(OC)c(C(=O)N/N=C/c2ccccn2)c1,0%,-1%,1%,4%,76*,30*
Cc1c(Cl)cccc1NC(=O)c1cc(C2CC2)on1,-10%,4%,7%,0%,102*,35*
Cn1c(=O)c(=O)n(C)c2cc(S(=O)(=O)N3CCN(c4ccccc4)CC3)ccc21,.,0%,.,.,.,.
Cc1ccc(NNS(=O)(=O)c2ccc(C)cc2)cc1,32µM*,?,34%,.,25,18
COc1cccc(N2CCN(S(=O)(=O)c3ccc4[nH]c5c(c4c3)CCCC5)CC2)c1,.,4%,.,.,.,.
O=C(CN1CCc2ccccc2C1)Nc1ccc(Br)cc1,3%[3.69 µM],.,10%,6%,18,15
O=C(CCC1N=C2c3ccccc3N=C(SCc3ccc(F)cc3)N2C1=O)N1CCN(c2ccccc2)CC1 (centres undefined),.,-8%,.,.,.,.
O=C(CCc1ccccc1)Nc1ccccc1F,-11%,-5%,?,-2%,74*,30*
COc1ccc(OCc2cc(C(=O)N3CCSCC3)no2)c(Cl)c1,9%,11%,-1%,.,143*,67*
O=C(Cn1sc2ccccc2c1=O)Nc1ccc(F)cc1,-44%,?,.,.,.,.
c1ccc2oc(-c3ccc4nc[nH]c4c3)nc2c1,-19%,5%,-21%,5%,75*,39*
S=c1cnc2ccccc2[nH]1,21%,?,3%,-11%,70,30*
Cc1ccccc1-c1nc(CS(=O)(=O)CC(=O)NCCCc2ccccc2)c(C)o1,.,-1%,.,.,.,.
SMILES,RE007 growth inh,TbPYK inhibitor,LmPK inhibitor,Giardia FBPA inh,Shiga inhibitor,Cycloheximide cs
CCc1cccc(C)c1NC(=O)Cn1cnc2c1c(=O)n(C)c(=O)n2C,.,-2%,.,.,.,.
O=C(/C=C/c1ccccc1)NC(=S)Nc1ncccn1,.,1%,-2%,?,51*,25*
CC(=O)OC[C@@]12C(=O)[C@@H](O)[C@@H](C)[C@]3(C[C@@H](c4ccoc4)O[C@@H]3OC(C)=O)[C@H]1CCC[C@]21CO1,.,.,.,-1%,.,.
O=C(N/N=C/c1cn(-c2ccccc2)nc1-c1cc2ccccc2o1)c1ccncc1,-1%,0%,0%,3%,132*,85*
CCc1ccc(NC(=O)C2CCCN(S(=O)(=O)c3cccs3)C2)cc1 (centres undefined),-14%,-18%,1%,-8%,30,21*
Cc1noc(C)c1C(=O)Nc1nc(-c2ccccc2Cl)cs1,0%,2%,0%,1%,66*,36*
O=C(Cn1cc(S(=O)(=O)Cc2cccc(Cl)c2)c2ccccc21)Nc1ccccc1C(F)(F)F,.,-1%,.,.,.,.
CCN=C1NN=C(c2ccc(C)cc2)CS1,-20%,?,-22%,.,106*,38*
CCC(C(=O)OC)n1cnc2c(nnn2-c2cccc(OC)c2)c1=O (centres undefined),.,-8%,5%,0%,38,16*
COc1cccc(C2CC(=O)Nc3c2c(=O)nc2c(C)cccn32)c1OC (centres undefined),.,-2%,.,.,.,.
N#Cc1c(NC(=O)CSC2=NCCS2)sc2c1CCCC2,-18%,-11%,0%,-2%,-5,-4
O=C(O)c1c(NC(=O)N2CCOCC2)sc2c1CCCC2,18%,-13%,-2%,-24%,29,13*
CCC(=O)Nc1ccc(NC(=O)c2ccco2)cc1,14%,1%,-16%,4%,57*,25*
COc1cc(-c2cc(C(=O)Nc3cccc(C(C)=O)c3)c3ccccc3n2)cc(OC)c1OC,5%,-4%,-3%,.,6,18*
O=C(Nc1ccccc1Cl)c1ccc2nc(N3CCOCC3)sc2c1,11%,-12%,-1%,9%,19,11*
Cc1cc(-c2ccc(F)cc2)nc2cc(C(N)=O)nn12,1%,-15%,3%,0%,-4,0
CN(Cc1ccccc1)C(=O)C1CCC(CNS(=O)(=O)c2ccc3c(c2)CCCC(=O)N3)CC1 (centres undefined),.,-5%,.,.,.,.
CCOc1ccccc1NC(=S)NC1CC2CCC1C2 (centres undefined),-4%,-3%,4%,10%,-1,6
Cc1cccc2c1-c1sc(C(=O)Nc3nccs3)cc1CO2,1%,-2%,0%,3%,118*,66*
O=Cc1cn(-c2ccccc2)nc1-c1ccc2c(c1)OCCO2,4%,-15%,-1%,1%,99*,57*
N#Cc1ccccc1Sc1ccccc1N,0%,-3%,0%,0%,-19,-2
CNc1nnc(-c2cccc(N(C)C)c2)s1,-11%,-11%,-5%,-30%,122*,46*
C/C(=N\Nc1cc(Cl)nc(C)n1)c1ccc(Cl)c(Cl)c1,0%,2%,10%,-2%,-1,-3
CC(=O)c1ccc(N2CCN(C(=O)Nc3ccc(F)cc3)CC2)cc1,.,.,-2%,6%,42,21*
C[C@@H]1CCN=C(N)S1,.,.,.,-6%,.,.
N#CC(C#N)=Cc1cc2ccccc2nc1N1CCCCC1,-25%,5%,1%,-15%,41*,42*
CC#CCOC(=O)C1=CCCN(C)C1,.,.,.,7%,.,.
CCc1cc2cc(C(=O)N3CCN(c4ccccc4)CC3)sc2s1,-23%,-4%,0%,8%,-5,-2
Cc1ccc(CN(C(=O)c2ccc([N+](=O)[O-])cc2)c2ccccn2)cc1,.,0%,.,.,.,.
C=CCn1c(O)c(C(C)=Nc2cccc(C(=O)O)c2)c(=O)[nH]c1=O,4%,-16%,5%,-13%,62*,29*
